Measurements taken from PubChem BioAssay.
Active and inactive are the calls of the source.

Legend:
[1] = test system: PRMT1 (protein arginine N-methyltransferase 1); test: small molecules binding arginine methyltransferase PRMT1 – biochemical, small-molecule microarray, 635 nm fluorescence, primary screen (AID 1088); details: higher = more signal;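 also: binding of Prmt1 protein to compounds spotted on small-molecule microarray slides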
[2] = growth effects on S. cerevisiae YJM789 – YJM789 clinical isolate, OD600, 24 h, basal, primary screen (AID 1089); details: higher = more signal, called active from +8 up or from −8 down;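 also: growth of clinical yeast isolate S. cerevisiae YJM 789 seeded 1000 cells per well; test concentration not given here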
[3] = S. pombe growth modifiers, basal conditions – strain 972, OD600, 24 h, no modulator, primary screen (AID 1090);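 also: basal condition with compound alone and no growth modifier present; test concentration not given here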; details: S. pombe 972 growth, higher = more signal, called active from +8 up or from −8 down
[4] = budding yeast growth modifiers under rapamycin – strain BY4716, OD600, 96 h, primary screen (AID 1091); also: test concentration not given here; details: S. cerevisiae BY4716 + rapamycin, higher = more signal, called active from +8 up or from −8 down
[5] = target: Torsin-1A-interacting protein 2 (Homo sapiens) (UniProt Q8NFQ8); test: small molecules binding lysate-expressed LULL1 – cell lysate, human LULL1 lysate, 635/667 nm fluorescence, primary screen (AID 1092); details: small-molecule microarray, hLULL1 lysate binding, 635 nm fluorescence; higher = more signal;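 also: probe is lysate of COS7 cells overexpressing human LULL1; score merges per-feature 667 nm fluorescence with signal-to-noise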
[6] = optical density change of DRC41 E. coli – strain DRC41, OD650, 24 h, E. coli filamentation project, primary screen (AID 1093);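 also: MC1000 strain lacking acrAB efflux and sulA so SOS filamentation is blocked; test concentration not given here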; details: E. coli DRC41 growth, higher = more signal, called active from +8 up or from −8 down
[7] = probe aLefty2 binding to arrayed compounds – biochemical, biotinylated probe, 635/667 nm fluorescence, primary screen (AID 1094); details: small-molecule microarray, higher = more signal;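 also: score merges spot fluorescence near 667 nm with spot signal-to-noise ratio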
[8] = test system: Noggin (protein binding on small-molecule microarray); test: small molecules binding Noggin protein – biochemical, 635/667 nm fluorescence, primary screen (AID 1095); details: 635 nm fluorescence, higher = more signal;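 also: score merges 667 nm feature fluorescence with signal to noise over triplicate slides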
[9] = target: Neurogenic locus notch homolog protein 3 (Homo sapiens) (UniProt Q9UM47); test: small molecules binding NOTCH3 protein – biochemical, 635/667 nm fluorescence, primary screen (AID 1096); details: small-molecule microarray, 635 nm fluorescence, higher = more signal
[10] = probe aEGFR binding to arrayed compounds – biochemical, biotinylated probe, 635/667 nm fluorescence, primary screen (AID 1097); details: small-molecule microarray, higher = more signal;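 also: probe is a biotinylated anti-EGFR antibody binding compounds printed on slides; score combines fluorescence near 667 nm and signal to noise of each spot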

Torsin-1A-interacting protein 2 (Homo sapiens), sequence (Q8NFQ8 whole entry, looked up): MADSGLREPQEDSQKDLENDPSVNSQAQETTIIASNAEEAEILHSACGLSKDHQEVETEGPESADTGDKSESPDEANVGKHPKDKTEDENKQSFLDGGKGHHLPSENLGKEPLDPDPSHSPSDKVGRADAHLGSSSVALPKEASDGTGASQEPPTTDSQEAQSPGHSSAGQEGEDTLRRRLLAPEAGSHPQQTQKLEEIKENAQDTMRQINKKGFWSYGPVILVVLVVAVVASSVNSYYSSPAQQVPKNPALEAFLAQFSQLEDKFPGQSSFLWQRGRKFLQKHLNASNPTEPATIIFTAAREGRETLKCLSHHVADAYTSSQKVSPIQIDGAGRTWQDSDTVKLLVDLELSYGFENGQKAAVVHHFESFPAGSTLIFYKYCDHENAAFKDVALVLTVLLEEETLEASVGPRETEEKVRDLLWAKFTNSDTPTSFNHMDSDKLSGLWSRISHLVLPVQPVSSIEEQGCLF
Neurogenic locus notch homolog protein 3 (Homo sapiens), sequence (Q9UM47 whole entry, looked up): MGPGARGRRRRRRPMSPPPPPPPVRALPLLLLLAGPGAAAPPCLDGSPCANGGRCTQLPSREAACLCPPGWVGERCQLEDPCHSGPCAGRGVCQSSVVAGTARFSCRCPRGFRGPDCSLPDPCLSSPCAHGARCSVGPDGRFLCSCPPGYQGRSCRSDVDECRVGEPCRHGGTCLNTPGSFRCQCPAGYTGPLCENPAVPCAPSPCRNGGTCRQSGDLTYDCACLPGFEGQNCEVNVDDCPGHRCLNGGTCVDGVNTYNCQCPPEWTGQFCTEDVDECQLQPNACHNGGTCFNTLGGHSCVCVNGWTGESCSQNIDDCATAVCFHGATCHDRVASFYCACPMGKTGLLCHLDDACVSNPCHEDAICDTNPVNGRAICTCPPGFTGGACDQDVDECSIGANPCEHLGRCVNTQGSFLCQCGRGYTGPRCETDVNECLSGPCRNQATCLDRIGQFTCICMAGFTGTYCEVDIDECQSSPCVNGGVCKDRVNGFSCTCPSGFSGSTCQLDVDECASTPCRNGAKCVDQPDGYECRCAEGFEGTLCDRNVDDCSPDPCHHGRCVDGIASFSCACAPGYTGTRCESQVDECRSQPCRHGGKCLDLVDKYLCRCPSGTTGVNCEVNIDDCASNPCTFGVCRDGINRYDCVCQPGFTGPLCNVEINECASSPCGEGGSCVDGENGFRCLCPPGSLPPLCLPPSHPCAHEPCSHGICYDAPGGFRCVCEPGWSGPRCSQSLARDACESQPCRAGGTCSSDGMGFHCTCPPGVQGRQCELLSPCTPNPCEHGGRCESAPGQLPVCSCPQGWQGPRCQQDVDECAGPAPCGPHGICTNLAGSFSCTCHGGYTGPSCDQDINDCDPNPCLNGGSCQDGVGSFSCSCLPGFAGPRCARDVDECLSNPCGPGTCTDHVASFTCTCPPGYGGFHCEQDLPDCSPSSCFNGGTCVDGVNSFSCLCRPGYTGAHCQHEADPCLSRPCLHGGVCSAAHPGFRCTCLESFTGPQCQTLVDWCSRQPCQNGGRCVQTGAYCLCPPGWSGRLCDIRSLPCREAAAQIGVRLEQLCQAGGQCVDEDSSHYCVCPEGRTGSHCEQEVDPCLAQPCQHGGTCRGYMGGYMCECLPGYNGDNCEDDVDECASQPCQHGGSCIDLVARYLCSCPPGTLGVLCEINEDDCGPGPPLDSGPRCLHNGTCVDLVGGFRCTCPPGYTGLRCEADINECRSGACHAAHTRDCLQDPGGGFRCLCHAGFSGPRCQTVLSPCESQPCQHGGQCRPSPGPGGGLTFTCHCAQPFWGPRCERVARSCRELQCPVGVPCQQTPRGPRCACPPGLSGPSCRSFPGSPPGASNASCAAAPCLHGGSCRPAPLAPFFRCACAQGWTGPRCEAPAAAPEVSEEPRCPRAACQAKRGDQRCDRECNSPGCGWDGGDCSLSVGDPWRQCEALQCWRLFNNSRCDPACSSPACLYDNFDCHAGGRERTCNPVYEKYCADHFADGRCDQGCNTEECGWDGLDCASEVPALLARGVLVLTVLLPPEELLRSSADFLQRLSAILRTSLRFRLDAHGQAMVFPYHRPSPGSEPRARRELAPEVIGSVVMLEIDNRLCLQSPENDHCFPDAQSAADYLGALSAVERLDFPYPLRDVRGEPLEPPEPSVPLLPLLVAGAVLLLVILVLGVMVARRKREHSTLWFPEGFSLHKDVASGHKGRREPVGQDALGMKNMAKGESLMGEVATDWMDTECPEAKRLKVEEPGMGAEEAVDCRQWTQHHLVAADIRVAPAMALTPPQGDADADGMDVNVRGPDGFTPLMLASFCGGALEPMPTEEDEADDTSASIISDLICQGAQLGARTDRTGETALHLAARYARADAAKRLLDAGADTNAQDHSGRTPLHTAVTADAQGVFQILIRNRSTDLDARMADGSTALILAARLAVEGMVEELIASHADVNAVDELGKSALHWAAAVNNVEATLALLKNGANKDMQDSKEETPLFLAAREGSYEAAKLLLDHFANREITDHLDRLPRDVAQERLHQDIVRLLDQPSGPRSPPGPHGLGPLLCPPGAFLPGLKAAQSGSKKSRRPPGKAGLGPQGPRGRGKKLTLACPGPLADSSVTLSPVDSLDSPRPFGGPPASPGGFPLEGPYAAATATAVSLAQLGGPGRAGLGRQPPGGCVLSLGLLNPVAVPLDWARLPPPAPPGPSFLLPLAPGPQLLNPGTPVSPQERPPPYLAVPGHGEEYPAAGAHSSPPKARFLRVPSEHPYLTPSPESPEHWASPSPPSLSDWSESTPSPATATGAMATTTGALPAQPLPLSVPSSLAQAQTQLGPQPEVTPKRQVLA

| SMILES | composite z-score [1] | z-score [2] | z-score [3] | z-score [4] | composite z-score [5] | z-score [6] | composite z-score [7] | composite z-score [8] | composite z-score [9] | composite z-score [10] |
| --- | --- | --- | --- | --- | --- | --- | --- | --- | --- | --- |
| COc1ccc(CCNC(=O)[C@@]2(C)c3ccccc3C(=O)N(C(C)C)[C@H]2c2ccc(CO)cc2)cc1 | 0.601 | -0.122 (inactive) | -0.366 (inactive) | -0.321 (inactive) | 2.15 | 0.721 (inactive) | -0.107 | 0.456 | -0.399 | 0.0117 |
| CC(C)C(=C=CC[C@@H](O)c1ccc(OCCO)cc1)C[C@@H](O)c1ccccn1 | 1.19 | -1 (inactive) | -0.141 (inactive) | -0.347 (inactive) | -0.27 | -0.162 (inactive) | -0.235 | 1.08 | 0.813 | -0.133 |
| CCCC[C@@H]1C[C@H]1[C@@H](NC(=O)c1ccco1)c1ccccc1C(F)(F)F | -0.191 | 0.493 (inactive) | 1.13 (inactive) | -0.0491 (inactive) | 1.53 | -0.763 (inactive) | 1.36 | -0.339 | 0.453 | 0.856 |
| C=CCC(OC(C)=O)[C@@H]1[C@@H](N(Cc2ccc(-c3ccccc3)cc2)C(=O)c2ccc(-c3ccccc3)cc2)c2cc(OCCCO)ccc2N1C(=O)Cc1ccc2ccccc2c1 (stereo not given in full) | 0.758 | -0.609 (inactive) | -0.214 (inactive) | 0.218 (inactive) | 0.765 | -0.763 (inactive) | -0.119 | 0.233 | 0.3 | -0.17 |
| COc1ccccc1CN1C(=O)c2ccccc2[C@@]2(Cc3ccccc3N(CC(C)C)C2=O)[C@@H]1c1ccc(CO)cc1 | 0.545 | -0.928 (inactive) | 0.189 (inactive) | -1.03 (inactive) | -0.359 | -0.0514 (inactive) | -0.122 | -0.19 | -0.285 | -0.127 |
| CCCC#C[Si](O[C@H](CC)c1cn(Cc2cccc(Cl)c2)nn1)(C(C)C)C(C)C | 0.756 | -1.19 (inactive) | -9.34 (active) | -1.52 (inactive) | 1.91 | 1.5 (inactive) | -0.0068 | 0.476 | 1.13 | 0.252 |
| COC(=O)[C@@]1(CCC(=O)OC(C)(C)C)N=C(c2ccc(OCCCO)cc2)O[C@H]1c1ccccc1N=[N+]=[N-] | 1.28 | 0.0049 (inactive) | -0.786 (inactive) | 33.6 (active) | 1.83 | 0.817 (inactive) | -0.309 | 0.714 | 0.388 | -0.0828 |
| O=C1C2C=CC(C(O)Cc3ccccc3)N(n3cnnc3)C2C(=O)N1Cc1ccccc1 (stereo not given) | 0.411 | -0.112 (inactive) | 0.116 (inactive) | 0.343 (inactive) | 2.93 | -1.25 (inactive) | 0.0906 | -0.785 | 0.153 | -0.0592 |
| CC(C)[Si](C#Cc1ccc(Oc2ccccc2)cc1)(O[Si](C#Cc1ccc(Oc2ccccc2)cc1)(C(C)C)C(C)C)C(C)C | 0.578 | 1.8 (inactive) | 0.267 (inactive) | 4.06 (inactive) | 0.981 | 1.06 (inactive) | -0.192 | 0.267 | -0.0319 | 0.0746 |
| COC(=O)[C@H](Cc1ccccc1)N1CC2=C[C@@H](C3CC3)n3c(=O)n(C)c(=O)n3[C@H]2[C@@H]1[C@@H](O)Cc1ccccc1 | 1.06 | -0.973 (inactive) | -1.15 (inactive) | 0.0538 (inactive) | 2.88 | -0.89 (inactive) | -0.136 | 1.15 | 1.02 | 0.142 |
| COC(=O)[C@@]1(Cc2ccc(F)cc2)[C@H]2c3cc(C(=O)N4CCCC4)n(CCCNc4ncc(C(F)(F)F)cc4Cl)c3C[C@H]2CN1C(=O)c1ccccc1 | -0.954 | 1.62 (inactive) | 2.15 (inactive) | 2.65 (inactive) | 2.65 | -0.87 (inactive) | 0.83 | -0.756 | 0.696 | 0.476 |
| CCCC[C@@H]1C[C@H]1[C@@H](NC(=O)c1cccs1)c1ccc(-c2ccccc2)cc1 | 0.464 | 0.227 (inactive) | -3.7 (inactive) | -1.24 (inactive) | 1.09 | -0.692 (inactive) | -0.121 | 0.692 | 0.428 | -0.0688 |
| Oc1ccc2cc[n+](Cc3sc4ccccc4c3Cl)cc2c1 | 0.599 | 0.0335 (inactive) | -1.43 (inactive) | 2.3 (inactive) | 3.37 | -1.82 (inactive) | 0.217 | 0.311 | 0.207 | -0.0409 |
| C=C(COC)C(=O)CC[C@@H](OC(C)=O)c1ccc(CO)o1 | 1.43 | -1.22 (inactive) | -0.198 (inactive) | -0.22 (inactive) | -0.0809 | 0.433 (inactive) | -0.117 | 1.11 | 0.612 | -0.0463 |
| C=CCNC(=O)[C@@H]1[C@H]2C(=O)O[C@H](c3ccccc3)[C@H](c3ccccc3)N2[C@H](c2ccc(OCCO)cc2)[C@@]12C(=O)Nc1ccc(C#CCC(C(=O)OC)C(=O)OC)cc12 | 1.53 | 1.87 (inactive) | 2.03 (inactive) | 3.83 (inactive) | 3.04 | 1.92 (inactive) | 0.0869 | 1.31 | 0.981 | -0.0466 |
| C=C(/C(=C/C[C@H](OC(C)=O)c1ccc(CO)o1)c1cc(C(=O)OC)ccc1OC)C(C)C | 0.57 | 1.02 (inactive) | -0.967 (inactive) | 0.0168 (inactive) | 0.381 | 0.865 (inactive) | -0.0485 | 0.58 | 0.368 | -0.0206 |
| COC(=O)[C@@]1(Cc2ccc(OC)cc2)[C@H]2c3cc(C(=O)N(C)C)n(CCc4ccccn4)c3C[C@H]2CN1C(=O)c1ccccc1 | -0.663 | 0.735 (inactive) | 1.55 (inactive) | 2.81 (inactive) | 2.5 | -0.901 (inactive) | 1.09 | -0.307 | 0.0532 | 0.865 |
| CC(C)N1C(=O)[C@@]2(Cc3ccccc31)c1ccccc1C(=O)N(Cc1ccccc1Cl)[C@H]2c1ccc(CO)cc1 | 0.477 | -1.05 (inactive) | -1.17 (inactive) | -2.86 (inactive) | -0.203 | -1.25 (inactive) | -0.153 | -0.665 | -0.942 | -0.152 |
| CC(C)C[C@@H]1NC(=O)[C@H](C(C)C)NC(=O)[C@@]23C(=O)N[C@@H](Cc4ccccc4)C2[C@H](C)[C@@]2(C)O[C@H]2C3/C=C/CC/C=C/CNC1=O (stereo not given in full) | 1.55 | -0.0106 (inactive) | -0.328 (inactive) | -0.522 (inactive) | 2.27 | -0.215 (inactive) | -0.0346 | 0.782 | 1.03 | -0.096 |
| COc1ccc(CCNC(=O)[C@@H]2c3ccccc3C(=O)N(Cc3ccccc3Cl)[C@H]2c2ccc(CO)cc2)cc1 | 0.533 | -0.874 (inactive) | -0.96 (inactive) | 0.35 (inactive) | 1.65 | -0.139 (inactive) | -0.0299 | -0.215 | 0.124 | 0.0121 |
| C=CCOC(=O)[C@H]1[C@@H]2C(=O)O[C@@H](c3ccccc3)[C@@H](c3ccccc3)N2[C@@H](c2ccc(OCCOC(=O)[C@H]3C[C@H]4C(=O)N[C@@H](CCCC[N+](C)(C)C)C(=O)N4[C@H]3c3ccc(O)cc3)cc2)[C@]12C(=O)Nc1ccc(I)cc12 | 1.36 | 0.318 (inactive) | -0.503 (inactive) | 0.467 (inactive) | 1.14 | -0.173 (inactive) | 0.331 | 0.733 | 0.209 | 0.0304 |
| COC(=O)[C@@]1(CCS(=O)(=O)c2ccccc2)N=C(c2ccc(OCCCO)cc2)O[C@H]1c1ccccc1CN=[N+]=[N-] | 1.38 | 0.265 (inactive) | 1.18 (inactive) | 34.4 (active) | 3.01 | 0.706 (inactive) | 0.0054 | 0.338 | 1 | 0.127 |
| CCCCCCc1nc(-c2ccc(OC)nc2)cc2c1[Si](C(C)C)(C(C)C)O[C@H]2c1ccccc1 | 0.608 | 0.493 (inactive) | 0.993 (inactive) | -0.226 (inactive) | -0.4 | -0.995 (inactive) | -0.203 | 0.75 | 0.783 | -0.0674 |
| C=CCOC(=O)[C@H]1[C@@H]2C(=O)O[C@@H](c3ccccc3)[C@@H](c3ccccc3)N2[C@@H](c2ccc(OCCOC(=O)[C@H]3C[C@H]4C(=O)N[C@@H](CCCCNC(C)=O)C(=O)N4[C@H]3c3cccc(OCCO)c3)cc2)[C@]12C(=O)Nc1ccccc12 | 1.55 | 0.17 (inactive) | 1.11 (inactive) | 2.59 (inactive) | 3.05 | 0.272 (inactive) | -0.0865 | 0.664 | 0.879 | -0.0996 |
| COC(=O)[C@@]1(Cc2ccc(F)cc2)[C@H]2c3cc(C(=O)N4CCCC4)n(Cc4ccc(S(C)(=O)=O)cc4)c3C[C@H]2CN1C(=O)c1ccccc1 | -0.0384 | -0.13 (inactive) | 0.365 (inactive) | 1.48 (inactive) | 3.29 | -1.02 (inactive) | 0.267 | -0.771 | 1.02 | 0.123 |
| CO[C@H]1O[C@H](CO)[C@@H](OC(=O)Nc2ccccc2)[C@H](OC(=O)Nc2ccccc2)[C@@H]1OC(=O)Nc1ccccc1 | 1.53 | 1.24 (inactive) | 0.975 (inactive) | 3.37 (inactive) | 3.66 | -0.0493 (inactive) | 0.232 | 1.38 | 1.06 | 0.138 |
